Records with an inconclusive call do not appear. A number with no mark means an inactive call. Calls of active or inactive are those of the source. The call rests on the fitted dose curve; in most records, active means well fitted inhibition curve with a large enough effect; inconclusive means small, poorly fitted or top-dose-only effect; inactive means flat fitted curve, though single readings scatter.
On the % scale 0 is the no-effect control and ±100 the full control effect; potency means the concentration at half of the fitted maximal effect.

The assay in a line: P-glycoprotein substrates identified in KB-8-5-11 adenocarcinoma cell line, qHTS therapeutic library screen (AID 1346987). Further: nearly all actives have a fitted effect of over 65% in size. As to conditions: KB-8-5-11 (P-gp overexpressing) viability, CellTiter-Glo, 72 h; series mostly up to 44.5 µM; activity change, negative = cytotoxicity: at the top concentration. Summed up:
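P-gp-mediated resistance screen: KB-8-5-11 cells treated 72 h with compounds in dose-response. CellTiter-Glo viability.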
Take `O=C(OCCOCCO)c1ccccc1Nc1cccc(C(F)(F)F)c1`: the Potency result is “inactive”.
As for `C=C1C[C@H]2[C@@H]3C=C(C)C4=CC(=O)CC[C@]4(C)[C@H]3CC[C@]2(C)[C@@]1(OC(C)=O)C(C)=O`, the Potency is 14.6 µM (active).
As for `CCN(CC)CCOC(=O)C(c1ccccc1)C1CCCCC1` (configuration not stated), the “activity change, negative = cytotoxicity” value was -9.32%.
On the same count and under the same terms, to `CCCCCCc1ccc(O)cc1O` belongs 1.31%; to `C[C@]12CC[C@@H]3c4ccc(O)cc4CC[C@H]3[C@@H]1C[C@@H](O)[C@@H]2O`, 0.991%; to `OCc1ccccc1O`, 11%.
On the same count and under the same terms, to `Oc1ccc(Cl)c2cccnc12` belongs -23.8%; to `CNCC[C@@H](Oc1ccccc1C)c1ccccc1`, -10.6%.
For `C=C1C(=C/C=C2\CCC[C@]3(C)[C@@H]([C@H](C)/C=C/[C@@H](O)C4CC4)CC[C@@H]23)C[C@@H](O)C[C@@H]1O`, the Potency was 8.2 µM (active).
Take `COc1cc(OC)cc(OC)c1`: the “activity change, negative = cytotoxicity” value is 0.663%.
As to `CC(C)(C)CC(C)(C)c1ccc(O)c(Cc2ccc(Cl)cc2Cl)c1`, the Potency is 23.1 µM (active).
As for `CC1(C)O[C@@H]2C[C@H]3[C@@H]4C[C@H](F)C5=CC(=O)C=C[C@]5(C)[C@H]4[C@@H](O)C[C@]3(C)[C@]2(C(=O)CO)O1`, the “activity change, negative = cytotoxicity” value is -5.79% [at 17.3 µM].
The same measure, in the same setting: to `CCOC(=O)c1cccc(N)c1` belongs 0.468%; to `COC(=O)[C@@H]1CC2=CC(=O)CC[C@]2(C)[C@@]23O[C@@H]2C[C@@]2(C)[C@@H](CC[C@@]24CCC(=O)O4)[C@H]13`, -10.9%; to `CCn1cc(C(=O)O)c(=O)c2cnc(N3CCCC3)nc21`, 8.41% [at 17.3 µM].
Consider `COc1cc2c(cc1OC)C(C(C(=O)N(CCc1ccc(OC)c(OC)c1OC)CCc1ccc(OC)c(OC)c1OC)c1ccccc1)=NCC2` (configuration not stated), for which the Potency was 9.2 µM (active).
Still for that read-out and setting: to `OC[C@H]1O[C@@H](n2cnc3c(=S)nc[nH]c32)[C@H](O)[C@@H]1O` belongs 1.84 µM (active).
As for `C=CCc1ccc(O)c(OC)c1`, the “activity change, negative = cytotoxicity” value was -7.86%.
The same measure, in the same setting: to `O=C(O)CNC(=O)c1ccccc1` belongs -7.9%.
For `COc1cc(/C=C/C(=O)O[C@H]2CC[C@]34C[C@]35CC[C@]3(C)[C@@H]([C@H](C)CCC=C(C)C)CC[C@@]3(C)[C@@H]5CC[C@H]4C2(C)C)ccc1O`, the Potency result was “inactive”.
Consider `CC(=O)Oc1ccc(C(c2ccc(OC(C)=O)cc2)c2ccccn2)cc1`, for which the “activity change, negative = cytotoxicity” value was -18.8%.
The same measure, in the same setting: to `CCOC(=O)COc1ccc2c(C)c(CCN(CC)CC)c(=O)oc2c1Cl` belongs -4.83%; to `COc1c2occc2c(OC)c2c(=O)cc(C)oc12`, -1.19% [at 17.3 µM]; to `CC(=O)N(O)CCCCCNC(=O)CCC(=O)N(O)CCCCCNC(=O)CCC(=O)N(O)CCCCCN`, 3.96% [at 17.3 µM].
Same read-out and setting: to `CCN1CCCC1=O` belongs -11.8%.
For the molecule `COc1cc(-c2ccc(=O)[nH]n2)ccc1OC(F)F`, the Potency was 0.116 µM (active).
Regarding `O=c1[nH]c(=O)n([C@H]2CCCO2)cc1F`, the “activity change, negative = cytotoxicity” value is -2.7%.
Same read-out and setting: as for `NC(CO)(CO)CO`, the figure is 4.74%.
As for `C[C@]12CCC(=O)C=C1CC[C@H]1[C@@H]3CC[C@](O)(C(=O)CO)[C@@]3(C)C[C@H](O)[C@@]12F`, the Potency result is “inactive”.
As to `c1ccc(CNCCNCc2ccccc2)cc1`, the “activity change, negative = cytotoxicity” value is -9.2%.
Turning to `COc1cc2c(cc1OC)C(=O)C(CC1CCN(Cc3ccccc3)CC1)C2` (configuration not stated), the Potency is 8.2 µM (active).
On to `C[C@H](CCC(=O)O)[C@H]1CC[C@H]2[C@@H]3C(=O)C[C@@H]4CC(=O)CC[C@]4(C)[C@H]3CC(=O)[C@]12C`, for which the “activity change, negative = cytotoxicity” value is -9.73%.

The values above are taken from PubChem BioAssay (NCATS).
